Screening data as filed in PubChem BioAssay.
Sampled rows, rich in hits. Any-hit rate of the full collection: about 11%.
Sm TGR block – qHTS Assay for the Inhibitors of Schistosoma Mansoni Peroxiredoxins. Schistosoma mansoni thioredoxin glutathione reductase (TGR), Q962Y6. purified TGR, DTNB reduction, TNB absorbance 405 nm. Potency, µM (highest dose often 114 µM), actives largely listed as inhibitors. actives 3% (n = 360,000). AID 485364, 2010; note: nearly all actives have a fitted effect of over 60% in size
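First, TGR (20 nM dispensed) and NADPH were mixed with compound. Second, a 15 min room-temperature incubation followed. Third, further NADPH and then DTNB were added to start the reaction. Finally, TNB absorbance was monitored kinetically.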
NS1 inh – qHTS Assay for Inhibitors of Influenza NS1 Protein Function; Potency, µM (titrated, usually from 46.1 µM); actives 0.4% (n = 270,000); calls by dose curve; note: actives are rising curves; nearly all actives have a fitted effect of over 50% in size
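S. cerevisiae expressing influenza A NS1, grown in glucose, washed, then diluted 1:100 into pH 6.0 -URA galactose medium with 23 nl compound. Growth recovery read as OD600; NS1-free strain serves as control.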
AMA1 RON2 block – qHTS for Inhibitors of AMA1-RON; Towards Development of Antimalarial Drug Lead: Primary Screen; AlphaScreen AMA1-biotinylated RON2 peptide binding; Potency, µM (top dose mostly 58.2 µM), usual class: inhibitors; actives 0.2% (n = 360,000); AID 720542, 2013; note: nearly all actives have a fitted effect of over 45% in size
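AMA1 (3D7) with his tag at 25 nM final met compounds first, then biotinylated RON2 peptide at 25 nM; detection used donor plus acceptor beads, 10 µg/mL apiece, read by AlphaScreen after 30 min at room temperature.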
Pf growth 96h – Primary qHTS for delayed death inhibitors of the malarial parasite plastid, 96 hour incubation; Potency, µM (highest dose often 28.7 µM), hits mostly inhibitors; actives 6.9% (n = 320,000); AID 504834, 2011; P. falciparum luciferase reporter growth, 96 h
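P. falciparum expressing integrated firefly luciferase, in erythrocytes at 2% hematocrit, 0.05% parasitemia, incubated with compounds 96 h at 37 C, 5% CO2. Growth inhibition read as loss of luminescence; two-generation exposure targets delayed-death apicoplast inhibitors.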
Pf growth 48h – Primary qHTS for delayed death inhibitors of the malarial parasite plastid, 48 hour incubation; P. falciparum luciferase growth in erythrocytes, 48 h; Potency, µM (titrated, usually from 28.7 µM), usual class: inhibitors; actives 5.9% (n = 310,000)
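Luciferase-expressing parasites in RBCs, 2% Hct / 0.1% parasitemia final; RPMI 1640 + 0.5% Albumax; 37 C, 5% CO2, one generation; luminescence read-out, lower signal = inhibition.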
Each line names hits and unclear results; the compound was inactive in the other large screens. Unless noted, calls come from the whole dose curve; as a rule, active = well fitted curve in the direction sought with a large enough effect; inconclusive = small, poorly fitted or top-dose-only effect, or another doubt; inactive = no such curve, though single readings can be large; an effect the other way counts as inactive or inconclusive.

Cc1cc(-c2nn3c(-c4ccccc4)nnc3s2)c2ccccc2n1	Pf growth 48h inconclusive
COc1ccc(C2=CC(=O)OC(C)(c3ccccc3)O2)cc1 (stereo not given)	Pf growth 48h 11.7µM
O=C(C1CCN(S(=O)(=O)c2ccccc2)CC1)N1CCc2ccccc21	Sm TGR block inconclusive, Pf growth 96h inconclusive
Cc1cccc(NC(=S)NCc2ccccc2)c1C	Pf growth 48h inconclusive
C=CCn1cc(CN2CCC(C(=O)Nc3cccc(-c4cccc(Cl)c4)c3)CC2)c(C)n1	Pf growth 48h inconclusive
Cc1cc(C)n(-c2nc(NCCN(C)C)c3c4c(sc3n2)COC(C)(C)C4)n1	Pf growth 96h inconclusive, Pf growth 48h inconclusive
O=C(CSc1ccccn1)Nc1nc2ccccc2s1	Pf growth 96h 2.94µM
CN=c1scc(C)n1/N=C/c1ccc(O)c(O)c1O	Sm TGR block 22µM, AMA1 RON2 block inconclusive (no result: Pf growth 48h)
CN(Cc1nc(-c2cnccn2)no1)Cc1n[nH]c2c1CCCC2	none
COC(=O)c1ccccc1NC(=O)c1cc(CN2CCOCC2)on1	none (no result: NS1 inh, AMA1 RON2 block, Pf growth 96h, Pf growth 48h)
NS(=O)(=O)c1ccc(-c2ccc(C=C3C(=O)c4ccccc4C3=O)o2)cc1	none
COc1cc(OC)c(-c2nn3c(-c4ccco4)nnc3s2)cc1OC	Sm TGR block 11.2µM, Pf growth 48h 10.4µM
Cc1noc(C)c1S(=O)(=O)Nc1ccc2c(c1)C(=O)N([C@H](C)CO)C[C@H](C)[C@@H](CN(C)C(=O)NC1CCCCC1)O2	none (no result: Sm TGR block, NS1 inh, Pf growth 96h, Pf growth 48h)
Cc1cc(C)c(C2=Nn3c(C)nnc3SC2C)cc1C (stereo not given)	none
Cc1cccc(Cn2nnc3ccccc32)c1O	Pf growth 96h inconclusive, Pf growth 48h inconclusive (no result: NS1 inh)
O=C1C2C(C(=O)N1/N=C/c1ccc(N3CCCCC3)o1)C1C=CC2C12CC2 (stereo not given)	Sm TGR block 3.98µM, Pf growth 96h inconclusive
Cc1cc(C)n(-c2nc(NCCCN(C)C)c3c4c(sc3n2)CCCC4)n1	Pf growth 48h 11.7µM
CCC(=O)Nc1ccc2nc(C3CC3)n(Cc3ccccc3)c(=O)c2c1	NS1 inh inconclusive
CCOC(Cn1c(SCc2cc(C(C)=O)ccc2OC)nc2ccccc2c1=O)OCC	none
CCOc1ccc(S(=O)(=O)N2CCN(C(=S)NCc3ccccc3)CC2)cc1	Pf growth 96h 2.1µM, Pf growth 48h 2.3µM
C[C@H](NC(=O)c1nc[nH]c1C(=O)N[C@@H](CCCCN)C(=O)OC(C)(C)C)C(=O)OCc1ccccc1	none (no result: Sm TGR block, NS1 inh, Pf growth 96h, Pf growth 48h)
CSCC(C)N1CCC(Oc2cccc(C(=O)NCc3ccccn3)c2)CC1 (stereo not given)	none
CN(c1ncnc2c1c(-c1ccccc1)cn2-c1ccc(F)cc1)C1CCCCC1	none (no result: NS1 inh, AMA1 RON2 block, Pf growth 96h, Pf growth 48h)
O=C(NCCCc1nc2ccccc2[nH]1)c1ccc(F)cc1	Pf growth 96h 10µM (no result: NS1 inh)
CCCn1c(=N)n(CC(O)COc2cccc(C)c2)c2ccccc21 (stereo not given)	Pf growth 48h 10.4µM
Cc1ccc(-n2c3nc(=O)[nH]c(=O)c-3cc3c(C)nn(-c4ccccc4)c32)cc1C	none (no result: NS1 inh, AMA1 RON2 block, Pf growth 96h, Pf growth 48h)
COc1cccc(/C=N/NC(=O)c2ccc(=O)[nH]n2)c1O	Pf growth 48h 5.9µM
CCOc1ccc(NCc2nc3ccccc3n2CCOc2ccccc2)cc1	AMA1 RON2 block 14.1µM, Pf growth 96h 6.57µM
Cn1c(=O)n(C/C=C/c2ccccc2)c(=O)c2c1nc1n2CCCN1c1ccc(F)cc1	Pf growth 96h inconclusive, Pf growth 48h 12µM
Cc1nnc2sc(SCc3cccc(Cl)c3)nn2c1=O	Pf growth 96h 2.08µM, Pf growth 48h 5.86µM (no result: NS1 inh)
OC(CC1CC12c1ccccc1-c1ncccc12)(c1ccccc1)c1ccccc1 (stereo not given)	Pf growth 96h 0.83µM (no result: Pf growth 48h)
CCn1c(=O)c2c(nc3n2CCCN3CCc2ccc(OC)c(OC)c2)n(C)c1=O	Pf growth 96h inconclusive, Pf growth 48h inconclusive
CN1CCN(C2CCN(Cc3ccc(O)c4ncccc34)CC2)CC1	Sm TGR block 1.6µM, Pf growth 96h inconclusive, Pf growth 48h inconclusive (no result: NS1 inh, AMA1 RON2 block)
COc1ccc(NC(=O)CC2C(=O)N(c3ccc(C)cc3)C(=O)N2CCc2ccccc2)cc1 (stereo not given)	none (no result: NS1 inh, AMA1 RON2 block, Pf growth 96h, Pf growth 48h)
O=S(=O)(c1cccc(F)c1)N1CCN(C(=S)NCc2ccccc2)CC1	Pf growth 96h inconclusive, Pf growth 48h 3.7µM (no result: NS1 inh)
O=C(NNC(=S)NC1CCCCC1)c1ccccc1Br	Pf growth 96h inconclusive, Pf growth 48h 13.1µM
CCN(Cc1ccccc1)C(=O)C1CCN(S(=O)(=O)c2ccc3c(c2)OCCO3)CC1	Pf growth 96h 13µM, Pf growth 48h inconclusive
CCCn1nnc(NC(=O)c2ccc(OC)cc2)n1	none (no result: Pf growth 48h)
COc1ccc(NC2CC(=O)N(c3ccccc3)C2=O)cc1 (stereo not given)	Sm TGR block inconclusive (no result: Pf growth 96h, Pf growth 48h)
O=S(=O)(CC(c1ccccc1)N1CCCCC1)c1ccc(Cl)cc1 (stereo not given)	none
NC(=O)Cn1c(=O)n(Cc2ccco2)c(=O)c2c3c(sc21)CCCCC3	Sm TGR block 7.08µM, Pf growth 48h inconclusive
CC(=O)Nc1sc(N/N=C/c2ccc(O)cc2)nc1-c1ccc(C)cc1	Pf growth 96h inconclusive, Pf growth 48h inconclusive
CN(/N=C/c1cc(Br)cc(Br)c1O)c1cccc(C(F)(F)F)n1	Pf growth 96h inconclusive, Pf growth 48h 4.1µM
O=C(/C=C/N1CCOCC1)c1coc2ccccc12	Sm TGR block 79µM
O=C(Cc1ccc2c(c1)OCCO2)Nc1cc(Cl)ccc1N1CCOCC1	Pf growth 96h inconclusive, Pf growth 48h 12µM (no result: NS1 inh)
Cc1cc(O)c(N)c(C)c1Cl	Pf growth 96h inconclusive, Pf growth 48h 3.3µM (no result: NS1 inh)
CCOC(=O)C1CCCN(C(=O)c2ccc3c(c2)N(Cc2ccccc2)C(=O)c2ccccc2S3=O)C1 (stereo not given)	Pf growth 48h inconclusive (no result: NS1 inh)
O=C(Nc1ccc(S(=O)(=O)N2CCOCC2)cc1)c1cc(-c2cc(Cl)ccc2O)n[nH]1	Pf growth 96h 1.31µM, Pf growth 48h 0.828µM
CC(=O)Nc1cncc(-c2cnn(CC(C)C)c2)n1	none (no result: Sm TGR block, NS1 inh, Pf growth 96h, Pf growth 48h)
N#Cc1cc(-c2ccccc2)nc(NN)n1	Pf growth 96h 10µM, Pf growth 48h inconclusive
O=C(Nc1ccc(Oc2cccc(C(F)(F)F)c2)nc1)c1ccco1	Pf growth 96h 13µM, Pf growth 48h inconclusive
O=S(=O)(c1ccc(Cl)cc1)N1CCN(Cc2ccc(O)c3ncccc23)CC1	Sm TGR block inconclusive, Pf growth 96h inconclusive, Pf growth 48h 1.9µM (no result: NS1 inh)
O=C(CCCn1c(=O)c2cccn2c2cccnc21)Nc1ccccc1Br	none (no result: NS1 inh, AMA1 RON2 block, Pf growth 96h, Pf growth 48h)
